# Results: ChEMBL document CHEMBL3433997, “St. Jude Leishmania screening dataset” (2016)
# What was measured:
# Type in all cases: functional
# [1] = molecular target: Solute carrier family 2, facilitated glucose transporter member 1 (Homo sapiens) (UniProt P11166); assay: ST_JUDE_LEISH: Cytotoxicity at 2uM final concentration against transgenic Leishmania Mexicana promastigotes LmGLUT1 that are glucose transport deficient and complemented with the human glucose transporter GLUT1. Activity is measured by DNA content using SYBR green in vitro
# [2] = molecular target: Hexose transporter 1 (Plasmodium falciparum) (UniProt O97467); assay: ST_JUDE_LEISH: Cytotoxicity at 2uM final concentration against transgenic Leishmania Mexicana promastigotes LmPfHT that are glucose transport deficient and complemented with the Plasmodium falciparum hexose transporter. Activity is measured by DNA content using SYBR green in vitro
# [3] = molecular target: Glucose transporter (Leishmania mexicana) (UniProt O61059); assay: ST_JUDE_LEISH: Cytotoxicity at 2uM final concentration against transgenic Leishmania Mexicana promastigotes LmGT2 that are glucose transport deficient and complemented with the L. Mexicana glucose transporter 2. Activity is measured by DNA content using SYBR green in vitro
# Solute carrier family 2, facilitated glucose transporter member 1 (Homo sapiens), sequence (P11166 whole entry): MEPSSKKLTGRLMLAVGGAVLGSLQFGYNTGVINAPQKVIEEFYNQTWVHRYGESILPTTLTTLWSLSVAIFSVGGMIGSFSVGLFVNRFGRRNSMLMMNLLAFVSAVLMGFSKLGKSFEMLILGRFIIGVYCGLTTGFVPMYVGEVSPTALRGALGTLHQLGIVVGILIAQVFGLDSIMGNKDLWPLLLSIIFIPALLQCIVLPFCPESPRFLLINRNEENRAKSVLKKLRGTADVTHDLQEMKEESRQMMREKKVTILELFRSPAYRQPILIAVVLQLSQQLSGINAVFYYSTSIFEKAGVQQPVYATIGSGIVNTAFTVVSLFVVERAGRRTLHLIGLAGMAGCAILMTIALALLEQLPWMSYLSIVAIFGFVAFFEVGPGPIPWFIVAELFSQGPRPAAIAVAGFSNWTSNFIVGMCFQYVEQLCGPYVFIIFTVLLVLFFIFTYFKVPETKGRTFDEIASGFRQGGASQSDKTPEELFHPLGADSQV
SMILES,inhibition [1] [%],inhibition [2] [%],inhibition [3] [%]
CC(=O)Nc1ccc(C(=O)Nc2cccc(-c3ccc(-c4nc5cccc(C)c5[nH]4)cc3)c2)cn1,4.86,4.51,4.91
O=C(Cc1ccc(-c2ccccc2)cc1)N[C@H]1CCN(Cc2ccc(OCCCN3CCCCC3)cc2)C1,18.6,17.2,8.12
Cc1cccc2nc(-c3cccc(-c4ccc(NC(=O)C(C)C(=O)NC(C)C)cc4)c3)[nH]c12 (stereo unspecified),0.75,2.05,2.38
FC(F)(F)c1ccc2[nH]c(-c3ccc(-c4cccc(CNCCc5cccnc5)c4)s3)nc2c1,3.04,2.04,4.6
Cc1c(Oc2ccc(-n3ccnc3)cc2)ncnc1N1CCC2(CC1)CNCc1ccccc12,10.5,8.76,2.5
O=C(NCCCCN1CCN(c2ccc3c(c2)CCC3)CC1)c1ccc(NC(=O)c2ccc(Cl)cc2)cc1,55.3,38.1,24.9
O=C(Nc1cccc(Cl)c1)c1cc2ccccc2cc1O,2.74,3.05,2.04
O=C(NCC(c1ccc(C(F)(F)F)cc1)N1CCCC1)c1cc(-c2ccncc2)c(-c2cccc(O)c2)o1 (stereo unspecified),0.81,-0.82,-0.08
CCOc1ccc(C2CCN(CCCCNC(=O)c3ccc(NC(=O)c4ccc(Cl)cc4)cc3)CC2)c(OCC)c1,4.52,3.34,2.91
Cc1cc(NCCC(=O)Nc2ccccc2)nc(NCc2ccccc2C)n1,11,10.5,7.37
CCCC(C(=O)OCCNC)(c1ccccc1)c1ccccc1,1.4,0.51,0.81
Cc1cccc2nc(-c3ccc(-c4ccc(CNCCCN5CCCC5=O)cc4)cc3)[nH]c12,7.88,5.8,4.42
Cc1ccc2c(=O)cc(CCc3cccc(F)c3F)n(CC(=O)N(Cc3ccc(-c4ccc(C(F)(F)F)cc4)cc3)C3CCN(C)CC3)c2n1,2,0.92,1.01
CCN(Cc1ccccc1)C1CCN(Cc2cc(Br)ccc2O)CC1,2.39,2.05,2.71
CN1CCCC(CN2CCN(Cc3ccc(-c4ccc(-c5nc6cc(F)ccc6[nH]5)s4)cc3)CC2)C1 (stereo unspecified),5.94,5.97,4.47
C[C@H](Cc1ccc(Oc2ccc(C[C@@H](C)NC[C@H](O)c3cccc(Cl)c3)cc2)cc1)NC[C@H](O)c1cccc(Cl)c1,106,104,102

SMILES,inhibition [1] [%],inhibition [2] [%],inhibition [3] [%]
Fc1cccc(COc2ccc(Nc3ncnc4ccc(-c5nnc(C(F)(F)F)o5)cc34)cc2Cl)c1,4.63,4.57,1.46
COc1cccc(-c2nn(C)c3sc(C(=O)NCCN4CCN(c5ccccc5F)CC4)cc23)c1,-0.88,2.01,0.29
NCCCNc1ccc(-c2ccc(NC(=O)Nc3cc(C(F)(F)F)ccc3F)cc2)cn1,2.29,2.81,1.11
COc1ccc(CNCc2ccsc2)cc1-c1ccc(OC)c(S(=O)(=O)NCCN2CCCC2)c1,1.22,1.92,-1.86
COc1cc2c(cc1C(F)(F)F)N(C(=O)Nc1ccc(Br)cn1)CC2,-0.2,0.68,-1.31
COc1cc(F)c2ncc(Cl)c(CCN3CCC(NCc4ccc5c(n4)NC(=O)CO5)CC3)c2c1,3.28,4.15,-1.5
Cc1cc(C)c(C(=O)Nc2n[nH]c3nnc(-c4cccc(F)c4F)cc23)c(C)c1,0.09,-0.09,0.28
Cc1[nH]c2ccccc2c(=O)c1Br,5.04,5.06,-5.87
CN1CCCC(CN2CCN(Cc3ccc(-c4ccc(-c5nc6ccccc6[nH]5)cc4)cc3)CC2)C1 (stereo unspecified),13,15.9,7.8
Cc1csc(NC(=O)c2cn(-c3ccccc3)nc2-c2cccs2)n1,6.04,4.44,0.74
COCCNCc1cccc(C#Cc2cc3ncnc(Nc4ccc(OCc5cccc(F)c5)c(Cl)c4)c3s2)n1,5.28,5.8,3.62
COc1cccc(NC(=O)Nc2ccc(Nc3nc(C)cc(N(C)C)n3)cc2)c1,2.46,1.22,-4.92
CCCc1cc(Cc2cnc(N)nc2N)cc(CCC)c1O,2.06,1.83,1.49
O=C(Nc1ccc(Br)c(Cl)c1)c1cc([N+](=O)[O-])cc2cn[nH]c12,-0.11,-0.77,1.08
CC(C)Cc1ccc(N2CCN(CCCCNC(=O)c3ccc(NC(=O)c4cc(C(F)(F)F)cc(C(F)(F)F)c4)cc3)CC2)cc1,0.41,1.08,-0.64
O=C(Nc1ccc(C(F)(F)F)cc1)c1ccc(S(=O)(=O)NC2CCN(Cc3ccccc3)C2)cc1 (stereo unspecified),5.58,5.18,2.71
